# Experimental data published in PubChem BioAssay (EPA / NIEHS).
# Results filed as inconclusive are left out. Active and inactive are the calls of the source. How the source made its calls: active means hit-call score of the fitted dose curve at least 0.9, where 1 is the maximum; inconclusive means response in the unintended direction; inactive means score below 0.9.
# Experiments:
# [1] = target: human Leukotriene B4 Receptor 1 (LTB4-BLT1), LTB4R (gene 1241) (UniProt Q15722); experiment: NVS_GPCR_hLTB4_BLT1: NovaScreen (NVS) G Protein-Coupled Receptor Assay for human Leukotriene B4 Receptor 1 (LTB4-BLT1) (AID 2283271)
# Chain of human Leukotriene B4 Receptor 1 (LTB4-BLT1), LTB4R (gene 1241) (Q15722 whole entry, looked up): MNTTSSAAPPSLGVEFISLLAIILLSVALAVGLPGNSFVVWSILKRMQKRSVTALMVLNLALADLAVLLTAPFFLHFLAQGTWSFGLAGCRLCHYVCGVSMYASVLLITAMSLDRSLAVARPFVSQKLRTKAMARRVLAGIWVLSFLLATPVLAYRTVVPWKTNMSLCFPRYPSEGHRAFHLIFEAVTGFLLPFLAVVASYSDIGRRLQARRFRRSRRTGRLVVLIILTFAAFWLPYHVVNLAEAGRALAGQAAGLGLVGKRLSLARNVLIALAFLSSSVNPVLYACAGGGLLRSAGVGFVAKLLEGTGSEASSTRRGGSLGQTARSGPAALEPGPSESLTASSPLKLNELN
# Summary of the method: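 Cell-free human neutrophil receptor preparation, 1 h exposure, radioligand binding read by filter scintillation counting. Single 25 uM duplicate screen, then concentration series topping at 50 uM; binding loss scored against DMSO baseline.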
# [2] = target: Muscarinic acetylcholine receptor M3 (Homo sapiens) (UniProt P20309); experiment: NVS_GPCR_hM3: NovaScreen (NVS) G Protein-Coupled Receptor Assay for human Muscarinic, M3 Receptor (AID 2283272)
# Chain of Muscarinic acetylcholine receptor M3 (Homo sapiens) (P20309 whole entry, looked up): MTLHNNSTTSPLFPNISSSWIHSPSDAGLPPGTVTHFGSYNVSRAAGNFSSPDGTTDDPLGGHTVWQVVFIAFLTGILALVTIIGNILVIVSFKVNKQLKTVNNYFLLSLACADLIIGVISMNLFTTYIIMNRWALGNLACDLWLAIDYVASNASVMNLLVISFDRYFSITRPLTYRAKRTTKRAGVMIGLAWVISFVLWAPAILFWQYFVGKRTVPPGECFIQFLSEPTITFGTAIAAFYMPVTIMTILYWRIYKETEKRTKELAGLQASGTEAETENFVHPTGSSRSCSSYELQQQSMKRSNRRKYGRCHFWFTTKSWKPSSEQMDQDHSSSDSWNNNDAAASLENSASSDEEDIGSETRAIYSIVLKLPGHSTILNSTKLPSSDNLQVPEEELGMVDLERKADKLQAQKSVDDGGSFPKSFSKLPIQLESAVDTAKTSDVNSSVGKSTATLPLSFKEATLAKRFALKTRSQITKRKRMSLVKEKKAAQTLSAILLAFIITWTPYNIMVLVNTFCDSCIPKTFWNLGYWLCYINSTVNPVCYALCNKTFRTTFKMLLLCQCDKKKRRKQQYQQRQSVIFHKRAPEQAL
# Summary of the method: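 Radioligand displacement binding on human M3 receptor in CHO-derived membranes, 1 h incubation, filter-based scintillation counting. Primary screen in duplicate at 25 uM; actives followed up in concentration series; loss of signal versus DMSO.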
# [3] = target: Muscarinic acetylcholine receptor M2 (Homo sapiens) (UniProt P08172); experiment: NVS_GPCR_hM2: NovaScreen (NVS) G Protein-Coupled Receptor Assay for human Muscarinic, M2 Receptor (AID 2283273)
# Chain of Muscarinic acetylcholine receptor M2 (Homo sapiens) (P08172 whole entry, looked up): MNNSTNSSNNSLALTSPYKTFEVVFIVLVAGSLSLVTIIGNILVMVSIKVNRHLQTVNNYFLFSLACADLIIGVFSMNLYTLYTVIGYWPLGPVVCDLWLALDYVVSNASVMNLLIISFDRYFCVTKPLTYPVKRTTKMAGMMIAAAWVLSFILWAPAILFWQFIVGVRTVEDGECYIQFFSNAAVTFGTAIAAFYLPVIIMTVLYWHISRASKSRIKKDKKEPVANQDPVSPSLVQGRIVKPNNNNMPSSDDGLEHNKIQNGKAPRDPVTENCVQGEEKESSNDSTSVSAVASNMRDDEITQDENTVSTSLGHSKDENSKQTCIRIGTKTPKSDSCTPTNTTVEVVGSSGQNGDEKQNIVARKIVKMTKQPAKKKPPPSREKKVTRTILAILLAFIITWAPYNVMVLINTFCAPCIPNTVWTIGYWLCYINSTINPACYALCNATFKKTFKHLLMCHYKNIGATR
# Summary of the method: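 Radioligand competition binding, cell-free, receptor from CHO; 1 h incubation; scintillation detection. Primary testing at 25 uM in duplicate.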
# [4] = target: human Muscarinic, M4 Receptor, CHRM4 (gene 1132) (UniProt P08173); experiment: NVS_GPCR_hM4: NovaScreen (NVS) G Protein-Coupled Receptor Assay for human Muscarinic, M4 Receptor (AID 2283274)
# Chain of human Muscarinic, M4 Receptor, CHRM4 (gene 1132) (P08173 whole entry, looked up): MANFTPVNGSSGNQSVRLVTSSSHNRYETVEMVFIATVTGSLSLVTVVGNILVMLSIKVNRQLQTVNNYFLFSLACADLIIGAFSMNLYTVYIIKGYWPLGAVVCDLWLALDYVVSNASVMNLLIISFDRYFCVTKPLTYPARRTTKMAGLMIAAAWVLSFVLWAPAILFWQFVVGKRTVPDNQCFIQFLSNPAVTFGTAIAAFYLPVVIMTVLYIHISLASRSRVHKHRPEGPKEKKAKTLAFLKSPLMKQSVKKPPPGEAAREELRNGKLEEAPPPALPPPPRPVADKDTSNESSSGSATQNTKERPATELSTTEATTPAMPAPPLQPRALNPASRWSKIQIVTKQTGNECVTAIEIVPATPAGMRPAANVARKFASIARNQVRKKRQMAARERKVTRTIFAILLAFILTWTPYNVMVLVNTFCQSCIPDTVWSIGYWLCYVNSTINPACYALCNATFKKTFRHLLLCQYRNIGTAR
# Summary of the method: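 Filter-based scintillation counting of radioligand bound to CHO-expressed human M4 preparations after 1 h; loss of signal fitted versus DMSO. Initial duplicate testing at 25 uM, concentration-response follow-up for actives.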
# [5] = target: human Endothelin Receptor Type B (ETB), EDNRB (gene 1910) (UniProt P24530); experiment: NVS_GPCR_hETB: NovaScreen (NVS) G Protein-Coupled Receptor Assay for human Endothelin Receptor Type B (ETB) (AID 2283267)
# Chain of human Endothelin Receptor Type B (ETB), EDNRB (gene 1910) (P24530 whole entry, looked up): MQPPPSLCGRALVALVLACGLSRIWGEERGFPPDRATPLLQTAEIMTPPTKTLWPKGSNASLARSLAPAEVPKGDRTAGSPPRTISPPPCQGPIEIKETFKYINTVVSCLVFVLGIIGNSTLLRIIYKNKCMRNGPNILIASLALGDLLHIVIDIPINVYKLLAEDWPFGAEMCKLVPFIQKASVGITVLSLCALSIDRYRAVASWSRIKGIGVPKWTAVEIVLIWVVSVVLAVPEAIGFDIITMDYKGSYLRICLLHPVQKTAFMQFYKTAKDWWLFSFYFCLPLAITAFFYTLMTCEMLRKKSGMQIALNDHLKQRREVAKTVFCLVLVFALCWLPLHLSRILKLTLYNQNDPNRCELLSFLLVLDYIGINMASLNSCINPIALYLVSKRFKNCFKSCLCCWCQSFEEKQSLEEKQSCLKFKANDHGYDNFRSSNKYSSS
# Summary of the method: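 Filter-based scintillation readout of radioligand displacement, 4 h, using membranes from human astrocytoma cells. Actives from a 25 uM duplicate screen were retested in concentration-response (top 50 uM) relative to DMSO baseline.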
# [6] = target: human Neurokinin, NK2 Receptor, TACR2 (gene 6865) (UniProt P21452); experiment: NVS_GPCR_hNK2: NovaScreen (NVS) G Protein-Coupled Receptor Assay for human Neurokinin, NK2 Receptor (AID 2283278);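 further: actives reduce bound radioligand signal relative to DMSO baseline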
# Chain of human Neurokinin, NK2 Receptor, TACR2 (gene 6865) (P21452 whole entry, looked up): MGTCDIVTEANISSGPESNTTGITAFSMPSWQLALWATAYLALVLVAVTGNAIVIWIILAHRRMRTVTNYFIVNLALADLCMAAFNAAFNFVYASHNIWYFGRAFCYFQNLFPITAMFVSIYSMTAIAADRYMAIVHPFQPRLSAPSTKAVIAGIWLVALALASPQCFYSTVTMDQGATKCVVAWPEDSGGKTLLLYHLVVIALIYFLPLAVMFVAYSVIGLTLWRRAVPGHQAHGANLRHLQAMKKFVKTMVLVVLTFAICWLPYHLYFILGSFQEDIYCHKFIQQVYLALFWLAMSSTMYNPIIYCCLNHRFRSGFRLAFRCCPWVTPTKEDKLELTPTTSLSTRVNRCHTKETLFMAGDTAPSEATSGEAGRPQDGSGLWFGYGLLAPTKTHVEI
# Summary of the method: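 Radioligand binding on membranes from CHO cells expressing receptor, filter-based scintillation read 4 h after dosing. Initial duplicate screen at 25 uM, actives in concentration series; loss of signal versus DMSO.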
# [7] = target: human Neuropeptide Receptor Y1 (NPY1), NPY1R (gene 4886) (UniProt P25929); experiment: NVS_GPCR_hNPY1: NovaScreen (NVS) G Protein-Coupled Receptor Assay for human Neuropeptide Receptor Y1 (NPY1) (AID 2283276)
# Chain of human Neuropeptide Receptor Y1 (NPY1), NPY1R (gene 4886) (P25929 whole entry, looked up): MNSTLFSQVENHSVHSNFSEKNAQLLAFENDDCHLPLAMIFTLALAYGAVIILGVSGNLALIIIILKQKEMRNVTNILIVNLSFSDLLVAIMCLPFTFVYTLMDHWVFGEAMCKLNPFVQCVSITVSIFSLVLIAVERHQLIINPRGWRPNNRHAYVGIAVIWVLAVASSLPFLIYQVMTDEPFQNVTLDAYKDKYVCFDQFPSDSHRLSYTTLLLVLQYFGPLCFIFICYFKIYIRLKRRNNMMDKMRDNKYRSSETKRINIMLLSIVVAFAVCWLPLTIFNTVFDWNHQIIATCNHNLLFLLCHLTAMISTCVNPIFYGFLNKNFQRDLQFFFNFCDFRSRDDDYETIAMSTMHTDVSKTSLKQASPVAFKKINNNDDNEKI
# Summary of the method: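 Displacement of specific radioligand from NPY1 receptor of SK-N-MC origin, read by filtration and scintillation after 1 h. Compounds first tested at 25 uM in duplicate, then actives in concentration series; signal loss relative to DMSO.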
# [8] = target: D(1A) dopamine receptor (Homo sapiens) (UniProt P21728); experiment: NVS_GPCR_hDRD1: NovaScreen (NVS) G Protein-Coupled Receptor Assay for human Dopamine Receptor D1 (DRD1) (AID 2283269)
# Chain of D(1A) dopamine receptor (Homo sapiens) (P21728 whole entry, looked up): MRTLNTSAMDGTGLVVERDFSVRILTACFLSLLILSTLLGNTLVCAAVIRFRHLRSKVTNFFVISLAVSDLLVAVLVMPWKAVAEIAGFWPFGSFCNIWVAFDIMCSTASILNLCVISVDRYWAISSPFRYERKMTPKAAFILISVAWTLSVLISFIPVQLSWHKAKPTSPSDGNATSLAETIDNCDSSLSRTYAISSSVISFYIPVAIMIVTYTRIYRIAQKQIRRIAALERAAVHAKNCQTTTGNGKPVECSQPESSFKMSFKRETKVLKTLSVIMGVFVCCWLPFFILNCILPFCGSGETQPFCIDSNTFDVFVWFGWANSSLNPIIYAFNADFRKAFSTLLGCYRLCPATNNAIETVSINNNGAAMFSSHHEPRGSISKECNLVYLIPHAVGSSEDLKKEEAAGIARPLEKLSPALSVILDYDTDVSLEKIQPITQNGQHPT
# Summary of the method: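 Radioligand displacement binding on membranes/protein extracted from HEK293 expressing human D1, cell-free; read 1 h after dosing by filter-based scintillation counting. Primary screen in duplicate at 25 uM, actives followed up in concentration series; signal loss versus DMSO baseline.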
# [9] = target: Muscarinic acetylcholine receptor M1 (Homo sapiens) (UniProt P11229); experiment: NVS_GPCR_hM1: NovaScreen (NVS) G Protein-Coupled Receptor Assay for human Muscarinic, M1 Receptor (AID 2283270)
# Chain of Muscarinic acetylcholine receptor M1 (Homo sapiens) (P11229 whole entry, looked up): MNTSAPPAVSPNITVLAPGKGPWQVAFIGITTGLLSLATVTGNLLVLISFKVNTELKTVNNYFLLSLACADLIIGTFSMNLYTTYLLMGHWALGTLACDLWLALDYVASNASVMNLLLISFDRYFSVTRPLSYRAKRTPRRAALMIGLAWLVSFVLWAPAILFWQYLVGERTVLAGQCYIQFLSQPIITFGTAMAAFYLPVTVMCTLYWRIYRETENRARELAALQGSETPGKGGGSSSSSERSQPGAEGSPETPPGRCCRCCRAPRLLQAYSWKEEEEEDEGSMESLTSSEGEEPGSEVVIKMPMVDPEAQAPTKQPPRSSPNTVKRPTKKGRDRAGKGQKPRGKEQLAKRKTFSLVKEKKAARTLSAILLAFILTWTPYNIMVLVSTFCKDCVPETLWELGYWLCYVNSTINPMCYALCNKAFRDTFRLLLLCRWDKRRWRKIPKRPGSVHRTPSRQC
# Summary of the method: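 Actives from a duplicate 25 uM single-point screen were retested in concentration series. Binding measured as displacement of a radioligand from CHO-derived receptor preparation, 1 h incubation, filtration and scintillation counting, analysed as signal loss against DMSO.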
# [10] = target: Neuropeptide Y receptor type 2 (Homo sapiens) (UniProt P49146); experiment: NVS_GPCR_hNPY2: NovaScreen (NVS) G Protein-Coupled Receptor Assay for human Neuropeptide Receptor Y2 (NPY2) (AID 2283277)
# Chain of Neuropeptide Y receptor type 2 (Homo sapiens) (P49146 whole entry, looked up): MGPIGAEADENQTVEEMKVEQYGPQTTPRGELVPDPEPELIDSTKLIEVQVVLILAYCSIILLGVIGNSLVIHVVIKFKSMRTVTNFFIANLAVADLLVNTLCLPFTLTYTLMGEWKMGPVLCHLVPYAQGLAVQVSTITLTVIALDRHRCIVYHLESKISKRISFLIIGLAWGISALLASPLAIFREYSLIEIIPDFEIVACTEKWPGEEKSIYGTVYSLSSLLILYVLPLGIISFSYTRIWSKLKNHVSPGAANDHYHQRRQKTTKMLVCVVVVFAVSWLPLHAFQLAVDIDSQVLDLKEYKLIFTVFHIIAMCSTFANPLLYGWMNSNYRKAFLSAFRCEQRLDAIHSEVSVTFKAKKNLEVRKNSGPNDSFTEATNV
# Summary of the method: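 Chemicals were first tested in duplicate at 25 uM, then actives in singleton concentration series to 50 uM. Tracer binding to SK-N-MC-derived protein measured cell-free after 1 h via filter scintillation; signal loss relative to DMSO.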
smiles,measurement,setting,value
CCN(C(=O)c1cc(C)cc(OC[C@H](C)Nc2ccncc2)c1)C(C)C,AC50,[1],5.9 µM (active)
same,AC50,[2],16.9 µM (active)
same,AC50,[3],10.6 µM (active)
same,AC50,[4],11.3 µM (active)
CCCCC(CC)COC(=O)CCCCCCCCC(=O)OCC(CC)CCCC (stereo not drawn),outcome,[5],inactive
On1ccccc1=S,AC50,[6],8.14 µM (active)
COCCOc1cc2cc(C(=O)NC3CCN(C(C)C)CC3)n(CC(=O)Nc3ccc(Cl)cn3)c2cn1,outcome,[4],inactive
same,outcome,[6],inactive
CN(C)c1ccc(N=NS(=O)(=O)O)cc1,outcome,[7],inactive
same,AC50,[6],0.656 µM (active)
CCOc1cccc(-n2cc(C(=O)N3CCN(c4cc(C(=O)O)c5ccccc5c4)CC3)nc2-c2ccc(C)cc2)c1,AC50,[8],17.1 µM (active)
same,AC50,[4],26.1 µM (active)
same,AC50,[6],7.6 µM (active)
Nc1ccc(Nc2ccccc2)cc1,AC50,[8],17.6 µM (active)
same,AC50,[2],25 µM (active)
same,AC50,[3],25 µM (active)
same,AC50,[4],16.6 µM (active)
O=C(O)CC(O)C(=O)O (stereo not drawn),outcome,[3],inactive
O=C(CCCCCCCCc1cccnc1)N1CCC(C=C(c2ccccc2)c2ccccc2)CC1,outcome,[5],inactive
same,outcome,[2],inactive
CCOC(=O)COc1ccc2c(c1)CC(NCC(O)c1cccc(Cl)c1)CC2 (stereo not drawn),AC50,[8],22.9 µM (active)
same,AC50,[9],4.73 µM (active)
same,AC50,[2],3.78 µM (active)
same,AC50,[3],3.68 µM (active)
same,AC50,[4],1.92 µM (active)
same,AC50,[6],21.7 µM (active)
O=C(OC[C@H]1O[C@@H](OC(=O)c2cc(O)c(O)c(OC(=O)c3cc(O)c(O)c(O)c3)c2)[C@H](OC(=O)c2cc(O)c(O)c(OC(=O)c3cc(O)c(O)c(O)c3)c2)[C@@H](OC(=O)c2cc(O)c(O)c(OC(=O)c3cc(O)c(O)c(O)c3)c2)[C@@H]1OC(=O)c1cc(O)c(O)c(OC(=O)c2cc(O)c(O)c(O)c2)c1)c1cc(O)c(O)c(OC(=O)c2cc(O)c(O)c(O)c2)c1,outcome,[8],inactive
CC[C@H]1CC[C@H](NCc2cc3c(cc2OC)[C@H]2C[C@H]2C(=O)N3C)[C@H](c2ccccc2)N1,AC50,[9],1.47 µM (active)
same,AC50,[2],12.3 µM (active)
same,AC50,[3],0.835 µM (active)
same,AC50,[4],2.31 µM (active)
CCC(C)(C)C(=O)O[C@H]1C[C@@H](C)C=C2C=C[C@H](C)[C@H](CC[C@@H]3C[C@@H](O)CC(=O)O3)[C@H]21,outcome,[8],inactive
O=C(O)c1cccc(N(Cc2cccnc2)c2ccc(OC(F)F)c(OC(F)F)c2)c1,outcome,[6],inactive
Cc1[nH]cnc1C[C@H]1CCc2c(C)c3ccccc3n2C1=O,outcome,[5],inactive
same,outcome,[9],inactive
same,outcome,[1],inactive
same,AC50,[2],15.5 µM (active)
same,outcome,[4],inactive
same,outcome,[6],inactive
CC/C(=C\C(=N/O)C(N)=O)C(C)[N+](=O)[O-] (stereo not drawn),outcome,[6],inactive
C=CCCCCCCCCC(=O)O,outcome,[10],inactive
CCc1cc(SCc2sc(-c3ccc(C(F)(F)F)cc3)nc2CN2CCN(c3ccc(OC)cc3)CC2)ccc1OCC(=O)O,AC50,[8],11.5 µM (active)
same,AC50,[1],37.3 µM (active)
same,AC50,[4],35.7 µM (active)
CC(C)c1cccc(C(C)C)c1N1C(=O)c2ccc(O)cc2C1=O,outcome,[10],inactive
CCOC(=O)c1ccc(C2CCC(NC[C@H](O)COc3ccc(O)c(NS(C)(=O)=O)c3)CC2)cc1 (stereo partly drawn),AC50,[8],21.9 µM (active)
same,AC50,[9],12.7 µM (active)
same,AC50,[2],18 µM (active)
same,AC50,[3],4.31 µM (active)
same,AC50,[4],11.9 µM (active)
same,AC50,[6],5.98 µM (active)
O=c1[nH]c2ccc(S(=O)CCN3CCC(Cc4ccc(F)cc4)CC3)cc2o1 (stereo not drawn),AC50,[8],1.23 µM (active)
CC(C)=CCCC(C)=CC=O,outcome,[6],inactive
CCCN(C1CCN(C(=O)C2CCNCC2)CC1)[C@@H]1CCc2ccc(OC)cc2C1,AC50,[9],0.00229 µM (active)
same,outcome,[1],inactive
same,AC50,[2],0.00453 µM (active)
same,AC50,[3],0.00539 µM (active)
same,AC50,[4],0.00683 µM (active)
CNS(=O)(=O)c1cc(C(=O)N2CCC(CCN3C4CCC3CC(n3c(C)nc5ccccc53)C4)(c3cccc(F)c3)CC2)c(Cl)cc1F (stereo not drawn),AC50,[8],15.8 µM (active)
same,AC50,[3],9.16 µM (active)
same,AC50,[6],1.71 µM (active)
COc1cccc(-c2ccc(/C=C\CN3CCCCCC3)cc2Cl)c1,AC50,[8],12.6 µM (active)
same,AC50,[9],5.57 µM (active)
same,AC50,[1],14.5 µM (active)
same,AC50,[2],2.41 µM (active)
same,AC50,[3],0.427 µM (active)
same,AC50,[4],1.22 µM (active)
same,outcome,[6],inactive
CCn1nc(Cc2ccccc2)cc1C1CCN(C[C@H]2C[C@H](N(C)[C@@H](C(=O)O)C(C)C)C[C@@H]2c2cccc(F)c2)CC1,AC50,[6],20.8 µM (active)
Cn1c(=O)cc(Oc2ccc(F)cc2F)c2cnc(NCC(C)(C)O)nc21,outcome,[6],inactive
Cc1ccc(S(=O)(=O)O)cc1C,outcome,[1],inactive
O=P(OC(CCl)CCl)(OC(CCl)CCl)OC(CCl)CCl,outcome,[8],inactive
same,AC50,[6],12.5 µM (active)
